# Source: PubChem BioAssay (several laboratories)
# A selection: hits, their analogues and other compounds. The true share with any hit is near 4.2%.
# RecA splice inh – Mtb RecA intein splicing inhibition; P9WHJ3; cell-free RecA intein splicing, fluorescence; inhibition, % (test concentration not listed); actives 0.75% (n = 290,000); in the data active = inhibition above about 30%; inconclusive = no clear call, values can overlap the other calls;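 also: 0% = vehicle wells and 100% = reference inhibitor control wells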
# GDH-TPI inh – counter-screen for M. tuberculosis FBA inhibitors: GDH-TPI coupled enzymes. GDH-TPI coupled enzyme counterscreen, NADH absorbance. inhibition, % at 4.8 µM. actives 1.2% (n = 360,000). AID 588335; in the data active = inhibition above about 30%;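 also: 0% = DMSO wells and 100% = wells lacking the enzyme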
# PrPC TRFRET – reduces human prion protein on the cell surface. AID 720596. actives 0.43% (n = 370,000). inhibition, % at 13.8 µM. cell surface PrPC, TR-FRET read-out. P04156; in the data active = inhibition above about 24%; also: 0% = median of the test wells and 100% = reference compound wells
# FBA Mtb inh – Mtb fructose-bisphosphate aldolase inhibition. P9WQA3. purified M. tuberculosis FBA, fluorescence read-out. inhibition, % at 1 µM. actives 2.3% (n = 360,000); in the data active = inhibition above about 27%;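 also: 0% = vehicle and 100% = reference inhibitor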
# BJeLR lethal – BJeLR cell viability loss | BJeLR (HRASV12) viability, CellTiter-Glo ATP luminescence, 48 h | AID 1554 | actives 0.17% (n = 300,000) | inhibition, % (test concentration not listed); in the data active = inhibition above about 50%; inconclusive = no clear call, values can overlap the other calls
# GFP chromophore – counter-screen GFP chromophore formation inhibition; actives 83% (n = 2,100); cell-free GFP chromophore formation, fluorescence; shares compounds with RecA splice inh; EC50, µM; AID 434968; call rule not given here
# Active calls of the source: *; ? = inconclusive; / = not tested or not shown.
SMILES,RecA splice inh,GDH-TPI inh,PrPC TRFRET,FBA Mtb inh,BJeLR lethal,GFP chromophore
Cc1ccc(SCc2[nH]nc3c2C2(C(=O)Nc4ccc(F)cc42)C(C#N)=C(N)O3)cc1 (stereo not given),/,0,-4,0,-1,/
OC(COC(c1ccc(Cl)cc1)c1ccc(Cl)cc1)CN1CCc2ccccc2C1 (stereo not given),30*,-4,11,-1,-5,>38
COc1cc(/C=N/NC(=O)c2ccc(F)cc2)ccc1OC(=O)c1ccco1,30*,13,-2,0,0,>38
O=C(N/N=C/c1cc(Cl)cc([N+](=O)[O-])c1O)c1ccccc1NS(=O)(=O)c1cccs1,33*,13,5,0,4,>38
CN1C(=O)c2cc(NC(=O)Nc3ccccc3)ccc2OC[C@H]2O[C@@H](CC(=O)NC3Cc4ccccc4C3)CC[C@@H]21,/,/,-3,/,/,/
CCCc1[nH]nc2c1C(c1cn[nH]c1-c1ccc(F)cc1)C(C#N)=C(N)O2 (stereo not given),81*,11,/,0,-2,7.1*
Cc1nn(-c2ccccc2)c2c1C(c1c(C)[nH]c(C#N)c1C)C(C#N)=C(N)O2 (stereo not given),10,6,-7,3,8,/
COc1cccc(C(=O)Nc2nc(SCc3ccc(Cl)cc3)n[nH]2)c1,39*,1,2,2,1,>38
O=C(Cc1ccccc1)c1c[nH]c(C(=O)C(Cl)(Cl)Cl)c1,69*,-14,1,-1,13,37*
Cc1ccc2oc(C(=O)Nc3nnc(C)s3)c(C)c2c1,-1,14,-3,-1,-15,/
CCc1ccc(CC2S/C(=C(\C#N)C(C)=O)NC2=O)cc1 (stereo not given),4,27,-1,-4,19,/
Brc1ccc(CNc2ccc3ncccc3c2)cc1,39*,-7,6,11,9,>38
CCOC1(OCC)C(c2ccc(Cl)cc2)C(C#N)(C#N)C1(OCC)OCC (stereo not given),56*,6,9,-6,-5,>38
Cc1ccc2ncnc(Nc3ccccc3)c2c1,-6,11,6,3,4,/
O=C(CCCC1=NS(=O)(=O)c2ccccc2N1)N1CCN(c2ccccc2Cl)CC1,/,/,8,/,/,/
Fc1ccc(Nc2nc(Oc3ccccc3F)nc(N3CCCC3)n2)cc1,8,-3,0,0,11,12*
CC(C)CCNC(=O)CSc1nc2c(c(=O)[nH]1)CCC2,/,/,7,/,/,/
Cc1ccc2c(c1)c1c(n2CC(O)CN2CCCCCC2)CCCC1 (stereo not given),44*,1,8,4,0,>38
COc1ccc(-c2sc3cc4c(cc3c2C#CC2(O)CCCCC2)OCO4)cc1,/,12,0,6,/,/
Clc1ccc(Sc2oc(/C=N/n3cnnc3)cc2Br)cc1,63*,-8,0,-1,/,22*
COc1ccc(C2=NN(S(=O)(=O)c3ccccc3)C(c3ccccc3)C2)cc1 (stereo not given),1,12,4,3,-1,/
COc1ccc(/C=C/C(=O)NCc2ccc3c(c2)OCO3)cc1OC,-1,14,-5,7,4,/
Cc1ccc(C)c(S(=O)(=O)N(C)c2ccc(OC(=O)CN3C(=O)NC4(CCCC4)C3=O)cc2)c1,/,8,-2,-3,/,/
COc1cc(NC(=O)C2CCCN(S(=O)(=O)c3ccc(Cl)s3)C2)cc(OC)c1 (stereo not given),/,/,5,/,/,/
Cc1cc(C)cc(C(=O)OCCN(C)C2CN(Cc3cn(Cc4ccc([N+](=O)[O-])cc4)nn3)S(=O)(=O)C2)c1 (stereo not given),/,/,1,/,/,/
SMILES,RecA splice inh,GDH-TPI inh,PrPC TRFRET,FBA Mtb inh,BJeLR lethal,GFP chromophore
N#C/C(=C(/O)CSc1ccccn1)c1nc2ccccc2s1,-3,7,6,-4,17,/
COc1ccc(-c2nc3ccccc3o2)cc1OC,/,-5,-15,10,8,/
O=C(CCl)c1ccc(Cc2ncc(C(F)(F)F)cc2Cl)s1,79*,1,11,0,10,3.4*
COc1ccc(C(C[N+](=O)[O-])c2c(C)[nH]n(-c3ccccc3)c2=O)cc1 (stereo not given),95*,2,-2,2,23,5.3*
N=C(N)SCc1cn(-c2ccccc2)nc1-c1ccc(Br)cc1,40*,3,-18,-5,3,20*
O=C(Nc1ccccc1)NN(C(=O)CCl)c1ccccc1,68*,-2,-1,1,3,15*
CN(C(=O)COC(=O)c1ccc([N+](=O)[O-])cc1Cl)C1CCCCC1,0,-6,-12,1,3,/
C=CCN1C(=O)[C@@H](CC(=O)N2CCN(C(=O)C3CC3)CC2)[C@]2(C(=O)OC)CCCCC=C12,/,/,-1,/,/,/
Cc1ccc2nc(-c3ccc(NC(=O)CSc4nnc(-c5cc(C)[nH]n5)n4N)cc3)sc2c1,/,/,-1,/,/,/
O=C1CSC(c2ccccc2)N1Cc1ccccn1 (stereo not given),1,2,9,2,-7,/
CCOC(=O)[C@]12CCCCC/C=C\1N(Cc1ccc(OC)cc1)C(=O)[C@H]2CC(=O)NCCc1ccccc1OC,/,/,1,/,/,/
CCCCCCCCCCOC(=O)Cn1c(COc2ccc(OC)cc2)[n+](C)c2ccccc21,42*,-7,/,0,7,11*
CC1=C(C)CC2(SC1)C(=O)N(c1ccccc1)N=C2N (stereo not given),76*,7,-3,1,-5,4.1*
CCOC(=O)[C@@]12CCC3=C1N(CCC3)C(=O)[C@H](CC(=O)NCC13CC4CC(CC(C4)C1)C3)C2,/,/,1,/,/,/
CCOc1cc(/C=C2\C(=O)N(CCC#N)N=C2C)ccc1OCC(N)=O,88*,0,3,-6,4,9.3*
Nc1scc2c(C(=O)N/N=C/c3ccc(Cl)cc3)nn(-c3ccccc3)c(=O)c12,63*,9,-29,-3,-6,16*
CCCc1nn(C)c2c1C(c1ccncc1)C(C#N)=C(N)O2 (stereo not given),64*,4,-8,0,-5,30*
CCCCNC1C(CC)C(CCC)C(C#N)(C#N)C1(C#N)C#N (stereo not given),76*,0,/,1,-6,12*
CCOC(=O)c1cccc(-[n+]2c(-c3ccccc3)cc(-c3ccccc3)cc2-c2ccccc2)c1,7,2,-7,6,9,/
Nc1ccc2nc(CCCCc3nc4ccccc4[nH]3)[nH]c2c1,36*,6,1,4,-1,>38
O=C(NN=c1c(=O)c2ccccc2c1=O)c1ccccc1,91*,15,-13,-4,-3,5.2*
Cn1c(=O)cc(NCc2ccccc2)[nH]c1=O,0,8,0,0,-11,/
Cc1c2c(cc3c1[nH]c1ccccc13)C=NCC2,/,16,-9,-1,/,/
COc1cc(C(=O)c2nccc3cc(OC)c(OC)cc23)c([N+](=O)[O-])cc1OC,95*,38*,-18,-2,-5,0.39*
CC1=NNC(=O)/C1=C\c1cn(-c2ccccc2)nc1-c1ccc(F)cc1,66*,9,/,0,4,2.5*
CCOc1ccccc1OCCCC(=O)Nc1nc2ccccc2[nH]1,-1,2,2,1,0,/
Cc1ccccc1NC(=O)OC1CCC12CCC(c1ccccc1)CC2 (stereo not given),/,/,2,/,/,/
